Compound activity from PubChem BioAssay.
PLK1 PBD inh: blocks phosphopeptide binding to human PLK1 polo-box domain | 360,000 compounds, 2.8% hits | P53350 | Plk1 PBD binding of FITC phosphopeptide, fluorescence polarization | AID 720504 | Potency, µM, inactives show max response, negative = inhibition, usual class: inhibitors; note: series mostly up to about 57 µM; nearly all actives have a fitted effect of over 65% in size
TDP1 inh: TDP1 (human) enzyme inhibition; Q9NUW8; recombinant TDP1, AlphaScreen DNA substrate cleavage; AID 485290; 350,000 compounds, 0.28% hits; Potency, µM (highest dose often 130 µM), without a hit: top-dose activity change, negative = inhibition, usual class: inhibitors; note: nearly all actives have a fitted effect of over 40% in size
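Signal: AlphaScreen proximity between streptavidin donor and anti-FITC acceptor beads on intact substrate. Reaction: Tdp1 1 nM, substrate 15 nM final, 5 min RT after 15 min compound preincubation.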
DT40 TDP1 CPT: growth inhibition of DT40 Tdp1-/-;hTDP1 cells with camptothecin (screen for TDP1 inhibitors); AID 686979; Potency, µM (doses to about 46.2 µM), without a hit: at the top dose activity change, negative = growth inhibition, actives largely listed as inhibitors; 420,000 compounds, 12% hits; chicken DT40 Tdp1-/-;hTDP1 cells + 20 nM CPT, ATP luminescence, 48 h; note: nearly all actives have a fitted effect of over 55% in size
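Chicken DT40 Tdp1-/- cells stably complemented with human TDP1 were seeded at 400 cells/well in medium containing 20 nM camptothecin, exposed to pin-transferred compounds, and grown at 37 °C for at least 48 hr. Viability was read as ATP luminescence.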
VDR inhibitor: vitamin D3 receptor (human) inhibition. VDR-SRC2-3 peptide fluorescence polarization, 2 h. Potency, µM, without a hit: max response, negative = inhibition, hits mostly inhibitors. P11473. AID 504847. 400,000 compounds, 0.93% hits
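Signal is fluorescence polarization, reporting how far test compounds block the interaction of VDR with the SRC2-3 coregulator peptide after a 2 h room-temperature incubation.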
TDP1 cell noCPT: qHTS for Inhibitors of human tyrosyl-DNA phosphodiesterase 1 (TDP1): qHTS in cells in absence of CPT. DT40 Tdp1-/- hTDP1 cells, no CPT, ATP luminescence, 48 h. Potency, µM (series often up to 46.2 µM), without a hit: at the top dose activity change, negative = growth inhibition, most hits filed as inhibitors. 420,000 compounds, 15% hits; note: nearly all actives have a fitted effect of over 55% in size
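Growth kinetics read by CellTiter-Glo luminescence after ≥48 hr at 37 °C. Cells: DT40 Tdp1-/- stably carrying human TDP1, 400 per well, compound exposure in the absence of CPT (DMSO vehicle).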
KAT2A inh: inhibitors of human GCN5L2 histone acetyltransferase. Q92830. GCN5L2 HAT assay, ThioGlo1 CoA-SH fluorescence. Potency, µM (highest dose often 58.9 µM), inactives show at the highest dose activity change, negative = inhibition, hits mostly inhibitors. 390,000 compounds, 0.21% hits. AID 504327
Target sequence (Q92830 whole entry, looked up): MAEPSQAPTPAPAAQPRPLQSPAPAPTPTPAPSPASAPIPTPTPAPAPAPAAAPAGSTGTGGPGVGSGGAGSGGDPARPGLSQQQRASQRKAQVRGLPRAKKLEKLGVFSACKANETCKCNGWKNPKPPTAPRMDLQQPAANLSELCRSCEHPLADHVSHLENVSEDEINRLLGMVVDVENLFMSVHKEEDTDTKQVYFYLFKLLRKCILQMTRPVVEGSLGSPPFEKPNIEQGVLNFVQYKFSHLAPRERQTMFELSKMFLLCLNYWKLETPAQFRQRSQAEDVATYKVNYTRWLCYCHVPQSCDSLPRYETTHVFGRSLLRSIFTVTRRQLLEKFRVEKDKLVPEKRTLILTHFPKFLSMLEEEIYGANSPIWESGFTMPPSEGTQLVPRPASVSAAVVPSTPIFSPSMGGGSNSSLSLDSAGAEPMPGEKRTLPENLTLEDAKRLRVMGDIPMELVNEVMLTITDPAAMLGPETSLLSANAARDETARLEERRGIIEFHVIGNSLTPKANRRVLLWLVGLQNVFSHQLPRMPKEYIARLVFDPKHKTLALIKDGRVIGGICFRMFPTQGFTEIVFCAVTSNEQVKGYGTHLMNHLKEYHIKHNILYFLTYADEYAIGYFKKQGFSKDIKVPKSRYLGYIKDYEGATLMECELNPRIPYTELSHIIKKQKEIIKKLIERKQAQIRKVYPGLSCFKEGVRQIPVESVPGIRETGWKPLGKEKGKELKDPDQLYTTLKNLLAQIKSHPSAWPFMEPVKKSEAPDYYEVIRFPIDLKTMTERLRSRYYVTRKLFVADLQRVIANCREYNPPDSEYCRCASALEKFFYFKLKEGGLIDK
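GCN5L2 (20nM final) in 50mM HEPES, 0.1mM EDTA pH 7.5, 0.01% Tween-20 was preincubated 15 min at room temperature with compound, then given ThioGlo1 (50uM), H3(1-25) peptide (75uM) and acetyl-CoA (70uM); CoA-thiol fluorescence (Ex340/Em540) was read at 0 and 20 min.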
Numbers without * were called inactive; ? = inconclusive; · = not tested or not shown; [ ] = another dose, or the depositor's remark. An excerpt weighted towards active compounds, which were near 18% of everything screened. Calls come from the whole dose curve; as a rule, active = well fitted curve in the direction sought with a large enough effect; inconclusive = small, poorly fitted or top-dose-only effect, or another doubt; inactive = no such curve, though single readings can be large; an effect the other way counts as inactive or inconclusive. % is set by controls: 0 for no effect and ±100 for the full control effect; potency is the fitted concentration of half-maximal effect.

SMILES | PLK1 PBD inh | TDP1 inh | DT40 TDP1 CPT | VDR inhibitor | TDP1 cell noCPT | KAT2A inh
O=C(NC1CCCCC1)N1CCN(c2ccccc2)CC1 | -3% | 4%[56.1 µM] | -5% | -15% | -16% | 1%
Cc1ccc(-c2c3c([nH]c(=S)c2C#N)CCCC3)o1 | 12µM* | 32µM* | 23µM* | ? | ? | -21%
c1cn(-c2cc(-c3ccc4c(c3)OCO4)ncn2)cn1 | · | · | ? | 64% | -9% | ?
O=C(c1ccccc1)n1nc(-c2ccc(Cl)cc2)nc1NCc1ccco1 | · | 3% | · | -6% | · | -6%
COc1ccccc1NC(=O)NCc1ccccc1F | 34µM* | 5% | ? | -12% | 18% | -4%
CC(C)CNS(=O)(=O)c1ccc(Br)cc1N1CCC[C@@H]1CO | -7% | 0%[56.1 µM] | ? | -8% | -3% | -1%
CCc1nc(N=Nc2c(O)[nH]c3ccccc23)c2c3c(sc2n1)CCC3 | 3% | 3% | 13µM* | -7% | 16µM* | -3%
Nc1ccc(S(=O)(=O)Nc2nc3ccccc3o2)cc1 | ? | · | 8% | 4% | -4% | ?
CSCCC(NC(=O)COc1ccccc1)C(=O)N1CCN(c2ccccc2F)CC1 (centres undefined) | 0% | 0% | 15µM* | 9% | 23µM* | -4%
Cc1noc(C)c1NC(=O)N(C)C[C@@H]1Oc2ccc(NC(=O)C3CCCCC3)cc2C(=O)N([C@@H](C)CO)C[C@H]1C | -17% | -6% | -4% | 3% | 1% | -1%
Cn1cnc2c(=O)oc3ccc(S(=O)(=O)N4CCN(c5cccc(C(F)(F)F)c5)CC4)cc3c21 | · | 0% | -7% | 2% | 3% | ?
CCOc1cc(-c2nc3c(c(CC)nn3-c3ccccc3)c3cc(OC)c(OC)cc23)ccc1O | · | 6%[12.3 µM] | 3.3µM* | 9% | ? | -1%
Nc1ccc(/C=C/c2cc(Cl)nc3ccccc23)cc1 | · | · | 4µM* | · | 4µM* | ·
COc1ccc(OC2C(=O)N(Cc3ccc(F)cc3)C2c2cc(OC)c(OC)c(OC)c2)cc1 (centres undefined) | 0% | -3% | ? | ? | 23µM* | -20%
Cc1c(O)nc(SCC(=O)Nc2ccc3c4c(cccc24)CC3)n(-c2ccc(F)cc2)c1=O | -10% | 2% | 1% | -3% | 1% | -3%
O=C(O)C1C2CCC1C(O)C2 (centres undefined) | -5% | · | 2% | · | 4% | ·
O=C(COC(=O)c1ccccc1C(=O)c1ccc(Cl)cc1)NCCc1ccccc1 | 6% | 3% | ? | 5% | ? | -1%
COc1ccc(Cn2c(CCC(=O)Nc3cc(C)cc(C)c3)nc3cccnc32)cc1 | · | 9% | ? | -11% | ? | -5%
COC(=O)[C@@H]1OC(c2ccccc2)O[C@H]1C(=O)OC | · | 7% | · | 6% | · | 19%
CC(=O)n1cc(CO)c2ccccc21 | -6% | · | -12% | -2% | -3% | ?
COc1cccc(C2c3c(ncn(Cc4cccs4)c3=N)Oc3ccc4ccccc4c32)c1 (centres undefined) | · | 5% | · | · | · | ·
Cc1cc(C)c(C(=O)/C=C/c2ccc3c(c2)OCO3)c(=O)[nH]1 | -3% | 5% | ? | -16% | ? | -16%
CC(=O)N1C(=O)/C(=C2\SC(=S)N(NS(=O)(=O)c3ccc(C)cc3)C2=O)c2ccccc21 | 17µM* | 6% | -3% | 2% | 16% | -8%
O=C1S/C(=C\c2ccc(O)c([N+](=O)[O-])c2)C(=O)N1Cc1cccc([N+](=O)[O-])c1 | 24µM* | 5% | ? | -28% | -102% | ?
CN(c1cccc(NC(=O)CN(c2ccc(F)cc2)S(C)(=O)=O)c1)S(C)(=O)=O | 1% | 3% | 1% | -2% | -1% | 1%
SMILES | PLK1 PBD inh | TDP1 inh | DT40 TDP1 CPT | VDR inhibitor | TDP1 cell noCPT | KAT2A inh
CCCCC(CCc1ccccn1)C(=O)c1ccccc1 (centres undefined) | -12% | · | 23µM* | -18% | ? | ·
CC(=O)/C=C1\C(=O)N(C)c2ccccc21 | · | · | · | 25µM* | · | ?
CCOc1ccc(NC(=O)C2CCCN(c3ccc(Sc4ccc(C)cc4)nn3)C2)cc1 (centres undefined) | · | -1% | -14% | -1% | -21% | -3%
Cc1ccc2c(=O)cc(C(=O)NCCc3ccc(S(N)(=O)=O)cc3)oc2c1 | -22% | · | -3% | 5% | -1% | -16%
COc1cccc(CNC(=O)c2nn(C)c3c2CS(=O)(=O)c2ccccc2-3)c1 | · | 4% | ? | 5% | ? | -5%
CC1CCCCN1C(=O)C1CCCN(S(=O)(=O)c2cccc3nsnc23)C1 (centres undefined) | 1% | 4% | ? | -14% | -19% | -2%
Cc1ccccc1OCC(O)Cn1c(NCc2ccco2)nc2c1c(=O)[nH]c(=O)n2C (centres undefined) | -6% | · | ? | 10% | ? | -7%
C[C@H](CO)N1C[C@H](C)[C@H](CN(C)C(=O)Nc2cccc(Oc3ccccn3)c2)OCc2cnnn2CCCC1=O | -11% | · | 15% | · | ? | ·
Cc1ccc(C)c(S(=O)(=O)Nc2ccc(O)c3ccccc23)c1 | 24µM* | · | 13µM* | ? | 15µM* | -7%
Cc1ccc2nc(-c3cccc(SC4CCCCC4)c3)c(NC3CCCCC3)n2c1 | 5% | 3% | 21µM* | 2% | 16µM* | 4%
O=C(O)c1ccccc1NC(=O)C1CCN(S(=O)(=O)c2cccc3nsnc23)CC1 | -15% | 5% | -20% | 2% | 16µM* | -5%
NC1=NC[C@H](c2ccccc2)N1CC1CCCCC1 | -15% | · | 13µM* | 2% | 16µM* | ·
Nc1oc2ccccc2c(=O)c1-c1ccc2c(c1)OCO2 | -1% | · | 18µM* | -2% | ? | -1%
COc1cc(-c2ccc(C)cc2)cc2c1OCCN(C(=O)CCn1ccc(C)n1)C2 | · | · | 0%[9.04 µM] | · | ? | ·
CC(=O)Nc1ccc(Nc2ccc(S(=O)(=O)C(F)(F)F)cc2[N+](=O)[O-])cc1 | -4% | -3% | ? | 3% | 21µM* | -3%
CC(=O)c1ccc(NS(=O)(=O)c2cccc(C(=O)Nc3ccccc3C(=O)O)c2)cc1 | ? | · | -21% | -16% | ? | -3%
CS(=O)(=O)N1CCN(c2ccc(NC(=O)C(c3ccccc3)c3ccccc3)cc2)CC1 | -2% | 2% | -20% | -4% | ? | -3%
COc1ccccc1NS(=O)(=O)c1c(C)[nH]c(C)c1C(=O)N1CCCC1 | -11% | 5% | 5% | -5% | 16% | -1%
CC1(C(=O)NS(=O)(=O)c2ccc(C#N)cc2)CCN1C(=O)Cc1ccccc1Cl (centres undefined) | 5% | · | -15% | · | -3% | ·
